The supplement of paper PMC8975748
Counter-ions that a name gives are not always drawn. ± gives the standard deviation of the averaged measurements.

Test system: Saccharomyces cerevisiae BY4741 SeMeCo community
Assay: mean cell size (pixel area) (pixels); higher = larger cells
Conditions: 10 µM; 24 h; SM minimal medium
Summary of the method: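 A fluorescent Saccharomyces cerevisiae BY4741 community carrying four plasmids was used, with each plasmid complementing one auxotrophy and bearing a fluorescent marker. An overnight preculture at OD600 = 1.0 was diluted to OD600 = 0.3, and 70 µl went into 384-well plates acoustically predosed with drug (final 10 µM) in SM medium for 24 h. After paraformaldehyde fixation, cells were imaged by automated confocal microscopy and analysed in Harmony, giving the mean cell pixel area per well. Each value is the average of 3 replicates. Same SeMeCo high-content imaging drug screen: Selleck FDA-approved drugs at 10 µM, 24 h in SM medium, 384-well plates, 3 replicates.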

| Compound | mean cell size |
| --- | --- |
| O=c1[nH]c(=O)n([C@H]2C[C@H](O)[C@@H](CO)O2)cc1I [Idoxuridine] | 12.4 ± 0.2 |
| CC(=O)Oc1ccc(C(=C2CCCCC2)c2ccc(OC(C)=O)cc2)cc1 [Cyclofenil] | 12.3 ± 0.17 |
| Cc1c(-c2ccc(O)cc2)n(Cc2ccc(OCCN3CCCCCC3)cc2)c2ccc(O)cc12 [Bazedoxifene Acetate] | 12.6 ± 0.073 |
| CC1=C(C(=O)OCCN(Cc2ccccc2)c2ccccc2)C(c2cccc([N+](=O)[O-])c2)C(P2(=O)OCC(C)(C)CO2)=C(C)N1 (stereo not given) [Efonidipine] | 12.6 ± 0.14 |
| CO[C@H]1C[C@@H]2CC[C@@H](C)[C@@](O)(O2)C(=O)C(=O)N2CCCC[C@H]2C(=O)O[C@H]([C@H](C)C[C@@H]2CC[C@@H](O)[C@H](OC)C2)CC(=O)[C@H](C)/C=C(\C)[C@@H](O)[C@@H](OC)C(=O)[C@H](C)C[C@H](C)/C=C/C=C/C=C/1C [Rapamycin (Sirolimus)] | 14.19 ± 0.085 |
| CCOC(=O)c1ccc(N)cc1 [Benzocaine hydrochloride] | 12.43 ± 0.056 |
| C=C[C@H]1CN2CC[C@H]1C[C@@H]2[C@@H](O)c1ccnc2ccc(OC)cc12 [Quinidine sulfate] | 12.4 ± 0.13 |
| COC(=O)Nc1nc2cc(C(=O)c3ccc(F)cc3)ccc2[nH]1 [Flubendazole] | 12.19 ± 0.12 |
| CCC(=O)O[C@@H]1CC(=O)O[C@H](C)C/C=C/C=C/[C@H](O)[C@H](C)C[C@H](CC=O)[C@H](O[C@@H]2O[C@H](C)[C@@H](O[C@H]3C[C@@](C)(O)[C@@H](OC(=O)CC)[C@H](C)O3)[C@H](N(C)C)[C@H]2O)[C@H]1OC [Midecamycin] | 12.33 ± 0.1 |
| CO/N=C(\C(=O)N[C@@H]1C(=O)N2C(C(=O)O)=CCS[C@H]12)c1csc(N)n1 [Ceftizoxime sodium] | 12.3 ± 0.25 |
| O=C(O)CCCCCCCC(=O)O [Azelaic acid] | 12.4 ± 0.2 |
| O=C(O)CCC(=O)Nc1ccc(S(=O)(=O)Nc2nccs2)cc1 [Succinylsulfathiazole] | 12.52 ± 0.1 |
| O=c1[nH]cc(F)c(=O)[nH]1 [Fluorouracil (5-Fluoracil, 5-FU)] | 13.9 ± 0.2 |
| C[C@@H]1CN(c2c(F)c(N)c3c(=O)c(C(=O)O)cn(C4CC4)c3c2F)C[C@H](C)N1 [Sparfloxacin] | 12.38 ± 0.094 |
| Oc1c(Br)cc(Br)c2cccnc12 [Broxyquinoline] | 14.7 ± 0.16 |
| CCN(CC)CCOCCOC(=O)C1(c2ccccc2)CCCC1 [Pentoxyverine Citrate] | 12.5 ± 0.13 |
| c1cnc2cc3c(cc2n1)[C@@H]1CNC[C@H]3C1 [Varenicline Tartrate] | 12.1 ± 0.23 |
| Cc1c(Nc2ncccc2C(=O)O)cccc1C(F)(F)F [Flunixin Meglumin] | 12.6 ± 0.17 |
| Nc1nc2ccc(OC(F)(F)F)cc2s1 [Riluzole] | 12.6 ± 0.14 |
| CNCCCN1c2ccccc2CCc2ccccc21 [Desipramine Hydrochloride] | 12.2 ± 0.14 |

| Compound | mean cell size |
| --- | --- |
| CC(Cc1ccc(O)c(O)c1)C(C)Cc1ccc(O)c(O)c1 (stereo not given) [Nordihydroguaiaretic acid (NDGA)] | 12.5 ± 0.17 |
| CSc1nc2cc(Cl)c(Oc3cccc(Cl)c3Cl)cc2[nH]1 [Triclabendazole] | 13.1 ± 0.54 |
| O=c1ccc2ccc(OCCCCN3CCN(c4cccc5sccc45)CC3)cc2[nH]1 [Brexpiprazole] | 12.35 ± 0.092 |
| Cc1nc(Nc2ccc(F)cc2)nc(N2CCc3ccccc3C2C)c1C (stereo not given) [Revaprazan Hydrochloride] | 11.4 ± 0.18 |
| CCOC(=O)C1=C(C)NC(C)=C(C(=O)OC)C1c1cccc([N+](=O)[O-])c1 (stereo not given) [Nitrendipine] | 12.5 ± 0.13 |
| COc1cc(C(C)=O)ccc1OCCCN1CCC(c2noc3cc(F)ccc23)CC1 [Iloperidone] | 12.4 ± 0.16 |
| CCCCN1CCCC[C@H]1C(=O)Nc1c(C)cccc1C [Levobupivacaine HCl] | 12.4 ± 0.15 |
| CC[C@H]1OC(=O)[C@H](C)[C@@H](O[C@H]2C[C@@](C)(OC)[C@@H](O)[C@H](C)O2)[C@H](C)[C@@H](O[C@@H]2O[C@H](C)C[C@H](N(C)C)[C@H]2O)[C@](C)(O)C[C@@H](C)C(=O)[C@H](C)[C@@H](O)[C@]1(C)O [Erythromycin] | 12.3 ± 0.15 |
| C[C@@H]1CC(=O)NN=C1c1ccc(NN=C(C#N)C#N)cc1 [Levosimendan] | 12.5 ± 0.19 |
| Cc1cnc(NC(=O)C2=C(O)c3ccccc3S(=O)(=O)N2C)s1 [Meloxicam] | 12.77 ± 0.087 |
| C[C@@H](O)[C@H]1C(=O)N2C(C(=O)O)=C(SCCNC=N)C[C@H]12 [Imipenem] | 12.26 ± 0.071 |
| NCc1ccccc1CC(=O)N[C@@H]1C(=O)N2C(C(=O)O)=C(CSc3nnnn3CC(=O)O)CS[C@H]12 [Ceforanide] | 12.09 ± 0.042 |
| CN1[C@@H]2CC[C@H]1C[C@@H](OC(=O)c1c[nH]c3ccccc13)C2 [Tropisetron HCl] | 12.57 ± 0.083 |
| N#Cc1ccc(Oc2ccc3c(c2)COB3O)cc1 [Crisaborole (AN2728)] | 12.3 ± 0.19 |
| OCCN(CCO)c1nc(N2CCCCC2)c2nc(N(CCO)CCO)nc(N3CCCCC3)c2n1 [Dipyridamole] | 12.5 ± 0.14 |
| COc1cc([C@@H]2c3cc4c(cc3[C@@H](O[C@@H]3O[C@@H]5CO[C@@H](C)O[C@H]5[C@H](O)[C@H]3O)[C@H]3COC(=O)[C@H]23)OCO4)cc(OC)c1O [Etoposide] | 12.44 ± 0.11 |
| CCCCCCCCCC(=O)N[C@@H](Cc1c[nH]c2ccccc12)C(=O)N[C@H](CC(N)=O)C(=O)N[C@@H](CC(=O)O)C(=O)N[C@@H]1C(=O)NCC(=O)N[C@@H](CCCN)C(=O)N[C@@H](CC(=O)O)C(=O)N[C@H](C)C(=O)N[C@@H](CC(=O)O)C(=O)NCC(=O)N[C@H](CO)C(=O)N[C@@H]([C@H](C)CC(=O)O)C(=O)N[C@@H](CC(=O)c2ccccc2N)C(=O)O[C@@H]1C [Daptomycin] | 12.2 ± 0.16 |
| CCOc1cc(NC(C)=O)ccc1C(=O)OC [Ethopabate] | 12.6 ± 0.26 |
| Cc1c(C)c2c(c(C)c1O)CC[C@@](C)(CCC[C@H](C)CCC[C@H](C)CCCC(C)C)O2 [Vitamin E] | 12.2 ± 0.22 |
| CN1CCN(CCCN2c3ccccc3Sc3ccc(C(F)(F)F)cc32)CC1 [Trifluoperazine 2HCl] | 12.1 ± 0.41 |
